# Screening results deposited in PubChem by National Center for Advancing Translational Sciences (NCATS).
# ELG1 DNA repair: blocks ELG1-dependent DNA repair in HEK293T cells; Potency, µM (doses to about 46.1 µM), without a hit: at the highest dose activity change, negative = inhibition, hits mostly inhibitors; HEK293T ELG1-luciferase reporter, luminescence, 16 h; DNA damage induced by 5-fluorouridine; 330,000 tested, 2.3% active; note: % is set by controls: 0 for no effect and ±100 for the full control effect; nearly all actives have a fitted effect of over 55% in size
#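 5-Fluorouridine DNA damage + compound/DMSO, 2,000 cells/well, 16 h, 37 °C/5% CO2. ONE-Glo, 30 min RT, luminescence. Readout = decrease in reporter signal.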
# Nrf2 activator: Nrf2 pathway activation. AREc32 ARE-luciferase reporter (MCF7-derived line), luminescence, 24 h. AID 624171. Potency, µM (titrated, usually from 46.1 µM), without a hit: top-dose activation, hits mostly activators. 410,000 tested, 0.31% active; note: % of control where 0% means no effect; nearly all actives have a fitted effect of over 65% in size
#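 ARE-driven firefly luciferase activity in AREc32 cells measured after a 24 hr compound exposure at 37 deg C, using Steady-Glo reagent and a 30 min room-temperature hold.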
# Nrf2 block: blocks Nrf2 signaling | 360,000 tested, 2.1% active | A549 ARE-Fluc reporter, luciferase luminescence, 18-24 h | Potency, µM (top dose mostly 46 µM), for inactives: top-dose activity change, negative = inhibition, most hits filed as inhibitors; note: % is set by controls: 0 for no effect and ±100 for the full control effect; nearly all actives have a fitted effect of over 60% in size
#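 A549 ARE_Fluc cells, 5000/well, 5% FBS OPTI-MEM; compounds in dose-response, 18-24 h at 37 °C/5% CO2; CellTiter-Fluor viability read (Ex 405/Em 525), then BugLite luciferase luminescence = Nrf2 activity.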
# A549 tox: counter-screen for Nrf2 inhibitors: cytotoxicity in A549 cells; A549 ARE-Fluc cells, CellTiter-Fluor viability, 18-24 h; Potency, µM (titrated, usually from 46 µM), inactives show at the top dose activity change, negative = cytotoxicity, actives largely listed as inhibitors; 390,000 tested, 0.16% active; AID 504648; note: % is set by controls: 0 for no effect and ±100 for the full control effect
#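 A549 ARE-Fluc cells in 5% FBS OPTI-MEM, 5000 cells/well, rested 2 h then exposed to compounds in concentration-response for 18-24 h at 37 °C. Viability by CellTiter-Fluor fluorescence (Ex 405/Em 525) after 30 min; luciferase luminescence (BugLite, 15 min, RT) read afterwards.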
# * = called active by the depositor; ? = inconclusive; . = not tested or not shown; [ ] = another dose, or the depositor's remark. This is a sample that favours compounds with a hit; in the whole collection about 3.7% have one here. Calls come from the whole dose curve; as a rule, active = well fitted curve in the direction sought with a large enough effect; inconclusive = small, poorly fitted or top-dose-only effect, or another doubt; inactive = no such curve, though single readings can be large; an effect the other way counts as inactive or inconclusive. Potency is the fitted concentration of half-maximal effect.
SMILES,ELG1 DNA repair,Nrf2 activator,Nrf2 block,A549 tox
CCOc1ccc(NC(=O)C2CCN(S(=O)(=O)c3ccc4c(c3)oc(=O)n4C)CC2)cc1,.,-0.8%,11.8%,5.1%
COc1ccc(NC(=S)NC(NC(=O)c2cccc3ccccc23)C(Cl)(Cl)Cl)c([N+](=O)[O-])c1 (stereo not given),?,0.8%,25.9µM*,?
COc1cccc(CN(C)CC(=O)Nc2ccccc2C(=O)Nc2ccccc2)c1OC,?,2.5%,23.1µM*,?
COc1ccc(N(C)S(=O)(=O)c2cccc(C(=O)OCC(=O)N(C)c3ccccc3)c2)cc1,16.4µM*,0.1%,-5.4%,5.2%
COc1cccc(-n2c(-c3ccco3)nc3c(cnn3-c3ccc(Cl)cc3)c2=O)c1,.,0.5%,?,2.3%
COc1ccc(C2=NNC(=Nc3cc(S(=O)(=O)N(C)C)ccc3C)SC2)c(OC)c1,14.6µM*,8.4%,?,-29.7%
COc1cccc(NC(=O)c2cc3ccccc3o/c2=N\O)c1,?,0.2%,?,-1.7%
CCN(c1ccccc1)S(=O)(=O)c1ccc(C(=O)Nc2nnc(CSC)o2)cc1,?,0.5%,11.6µM*,?
Cc1cc(=O)oc2c(C)c(OCC(=O)N3CCN(C(=O)C4COc5ccccc5O4)CC3)ccc12 (stereo not given),?,0.4%,6.1%,12.5%
NS(=O)(=O)c1ccc(CCNC(=O)c2ccc([N+](=O)[O-])s2)cc1,13µM*,3.7%,9.2µM*,?
O=C(O)/C=C/c1cc(F)c(S(=O)(=O)N2CCN(S(=O)(=O)c3ccc4c(c3)OCCO4)CC2)cc1F,.,.,6.0%,1.7%
CC1CC(=Cc2ccc([N+](=O)[O-])cc2)C(=O)O1 (stereo not given),.,1.8%,-9.6%,-13.3%
CCOc1ccc(N(CC(=O)Nc2cccc(OC)c2)S(=O)(=O)c2c(C)noc2C)cc1,?,-0.2%,?,-9.6%
CCOc1ccc2[nH]c3c(N4CCc5ccccc5C4)ncnc3c2c1,18.3µM*,0.3%,?,-26.0%
O=C(C1CCCCC1)N1CCN=C1SCc1cccc([N+](=O)[O-])c1,?,4.4%,20.6µM*,-2.0%
Cc1ccc2ccc3c(c2n1)NS(=O)(=O)c1ccc(C(F)(F)F)cc1-3,.,.,8.2µM*,7.31µM*
C#CC(=O)N(c1ccc(OC)c(OC)c1)C(C(=O)NC1CCCC1)c1cccs1 (stereo not given),?,?,23.1µM*,?
O=C(c1cnn2c(C(F)F)cc(-c3ccccc3)nc12)N1CCc2ccccc2C1,?,0.4%,23.1µM*,?
COc1ccccc1CCn1cnc(Cc2ccccc2)c1C(C)C,.,3.4%,.,.
CC(=O)Nc1ccc(Nc2nc(C)c([N+](=O)[O-])c(N(C)c3ccccc3)n2)cc1,20.6µM*,0.3%,?,-3.8%
Cc1cc(SCC#N)n2nc(C)c(-c3ccccc3)c2n1,23.1µM*,11.0%,?,-8.9%
CCOC(=O)c1ccc(NC(=O)c2cccc(S(=O)(=O)N3c4ccccc4CC3C)c2)s1 (stereo not given),20.6µM*,0.3%,?,-18.7%
CCOC(=O)CN1C(=O)C(C)(C)Oc2ccc(C(=O)Nc3ccccc3)cc21,13µM*,2.2%,3.1%,0.2%
CCc1c(C#N)c(SCCC(=O)Nc2ccc(F)cc2)nc2c1C(=O)CC(C)(C)C2,?,-0.1%,18.4µM*,?
Cc1ccc(OCC(=O)N/N=C/c2ccc([N+](=O)[O-])o2)cc1,-16.4%,4.0%,20.6µM*,-24.7%
SMILES,ELG1 DNA repair,Nrf2 activator,Nrf2 block,A549 tox
COc1ccc(-c2nnc(SCC(=O)N(Cc3ccccc3)C(C)(C)C)o2)cc1OC,-0.5%,-0.5%,23.1µM*,-16.4%
O=C(NCC1CCN(c2ccc(S(=O)(=O)N3CCOCC3)cc2)CC1)c1ccc(Cl)cc1,20.6µM*,5.6%,?,-9.2%
CCCNC(=O)c1ccc(N2CCC3(CC2)CC(c2ccccc2)=NO3)c([N+](=O)[O-])c1,?,0.3%,?,-3.1%
COc1ccc2c(Cl)c(C(=O)N/N=C/c3ccc4c(c3)OCO4)sc2c1,-24.2%,-0.6%,?,?
O=C(Nc1cccc(S(=O)(=O)N2CCCCCC2)c1)c1cncc(Br)c1,?,3.0%,?,-10.5%
COc1ccccc1NC(=S)N(Cc1ccco1)Cc1cc2ccc(C)c(C)c2[nH]c1=O,?,3.7%,?,?
Cc1ccc(NC(=O)CSc2nnc(COc3ccc(C#N)cc3)n2-c2ccccc2)cc1C,23.1µM*,4.8%,-25.2%,-17.1%
CCc1nc(N)c(C#N)c(-c2ccc(F)cc2)c1C,-12.3%,-0.6%,?,3.2%
COc1ccc(CNC(=O)c2ccc3nc(C(C)C)oc3c2)cc1OC,.,0.7%,.,0.6%
O=C(NCc1ccc(F)cc1)c1ccc2c(c1)S(=O)(=O)c1ccccc1C2=O,.,-0.8%,-23.3%,-4.1%
COc1ccc(C)cc1S(=O)(=O)N(CC(=O)Nc1ccc2c(c1)OCCO2)Cc1ccccc1,18.4µM*,-0.7%,.,-2.6%
Cc1ccc2c(n1)sc1c(-c3ccc(Br)cc3)c(C#N)c(N)nc12,-9.8%,4.2%,20.6µM*,?
CN1CCCc2cc(C=O)ccc21,20.9%,0.4%,-8.5%,-9.0%
Cc1sc2ncnc(N3CCC(C(=O)Nc4cc(S(C)(=O)=O)ccc4Cl)CC3)c2c1C,?,-0.3%,18.4µM*,-11.5%
O=C(Nc1ccc(C(=O)OC[C@@H]2CCCN3CCCC[C@H]23)cc1)c1cccc(Br)c1,0.9%,11.4%,2.8%,0.3%
C/C(=N\Nc1ccc2nncn2n1)c1ccc(Cl)s1,1.1%,7.94µM*,-4.9%,-0.3%
O=C(c1ccco1)N1CCN(c2ncnc3scc(-c4ccc(F)cc4)c23)CC1,-18.1%,2.8%,-10.2%,-0.1%
COc1ccc(S(=O)(=O)N2CCN(c3ccccc3)CC2)cc1C(=O)N1CCCC1,-11.0%,0.0%,?,-4.3%
CCOc1ccc(CCNC(=O)C2CCN(c3ncnc4c3nc3n4CCCCC3)CC2)cc1,.,-0.5%,-6.7%,2.6%
c1ccc2c(c1)CCCN2c1nc(N2CCOCC2)nc(N2CCOCC2)n1,8.2µM*,-0.6%,-9.4%,0.3%
COc1cc(NC(=O)c2cccc(Br)c2)nc(OC)n1,?,14.1µM*,5.6%,0.5%
Cc1ccc(C(C)C)c(OCC#CCN2CCOCC2)c1,-8.6%,-0.8%,2.4%,0.2%
Cc1cccc(NC(=O)CN2c3ccccc3S(=O)(=O)c3ccccc32)c1C,.,0.1%,-18.6%,1.8%
N#C/C(=C/c1ccc(Sc2nc3ccccc3[nH]2)o1)c1cccc(Br)c1,?,6.2%,16.4µM*,?
CCOc1ccc2[nH]cc(S(=O)(=O)c3ccc(Cl)cc3)c(=O)c2c1,?,0.2%,?,2.2%
O=C(CCNC(=O)c1ccc(Cl)cc1)Nc1ccc(S(=O)(=O)N2CCOCC2)cc1,11.7%,-0.5%,-9.3%,1.7%
COc1cccc(C(=O)Nc2cc(Cl)c(O)c(Cl)c2)c1,?,3.98µM*,6.4%,2.3%
CC(C)CCNC(=O)C(c1ccc(O)cc1)N(Cc1cccs1)C(=O)C1COc2ccccc2O1 (stereo not given),20.6µM*,-1.8%,?,-18.4%
